# Results taken from the supplement of paper PMC8728848.
# Many of the other results were omitted from the sample, so the strongest signals are more common in it than they were.
# What was measured:
# Assay in all cases: glycan array binding signal (z-score within array); higher = stronger binding
# Details in all cases: glycan notation: IUPAC condensed, linker removed
# [1] = biological target: Fuc(a1-2)Gal(b1-4)GlcNAc(b1-3)Gal(b1-4)GlcNAc(b1-2)Man(a1-3)[Fuc(a1-2)Gal(b1-4)GlcNAc(b1-3)Gal(b1-4)GlcNAc(b1-2)Man(a1-6)]Man(b1-4)GlcNAc(b1-4)GlcNAc
# Outline: (§1)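 Glycan array binding is given as a within-array Z-score, which can be read as non-binding when negative. The arrays, 3228 of them, came from the Consortium for Functional Glycomics database and were retained only where the protein sequence was available. Z-scores were averaged across arrays of the same protein sequence at different concentrations or buffers and across linkers.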
# [2] = biological target: Fuc(a1-2)Gal(b1-4)[Fuc(a1-3)]GlcNAc(b1-3)Gal(b1-4)[Fuc(a1-3)]GlcNAc(b1-3)Gal(b1-4)[Fuc(a1-3)]GlcNAc
# Outline: as §1
# [3] = biological target: Fuc(a1-2)Gal(b1-4)[Fuc(a1-3)]GlcNAc(b1-3)GalNAc
# Outline: as §1
# [4] = biological target: Fuc(a1-2)Gal6S(b1-4)Glc6S
# Outline: as §1
# [5] = biological target: Fuc(a1-3)[Gal(b1-4)]GlcNAc(b1-6)GalNAc
# Outline: as §1
# Gal(a1-2)Gal = biological target: Gal(a1-2)Gal
# Outline: as §1
# Gal(a1-3)Gal(b1-3)GlcNAc = biological target: Gal(a1-3)Gal(b1-3)GlcNAc
# Outline: as §1
# Gal(a1-3)Gal(b1-4)Glc = biological target: Gal(a1-3)Gal(b1-4)Glc
# Outline: as §1
# Gal(a1-4)GlcNAc = biological target: Gal(a1-4)GlcNAc
# Outline: as §1
# Gal(b1-2)Gal = biological target: Gal(b1-2)Gal
# Outline: as §1
# Gal(b1-3)Gal = biological target: Gal(b1-3)Gal
# Outline: as §1
# Gal(b1-3)GalNAc = biological target: Gal(b1-3)GalNAc
# Outline: as §1
# [6] = biological target: Gal(b1-3)[Fuc(a1-4)]GlcNAc(b1-6)GalNAc
# Outline: as §1
# [7] = biological target: Gal(b1-4)GalNAc(b1-3)[Fuc(a1-2)]Gal(b1-4)GlcNAc
# Outline: as §1
# [8] = biological target: Gal(b1-4)GlcNAc(b1-3)Gal(b1-4)GlcNAc(b1-2)Man(a1-3)[Gal(b1-4)GlcNAc(b1-3)Gal(b1-4)GlcNAc(b1-2)Man(a1-6)]Man(b1-4)GlcNAc(b1-4)GlcNAc
# Outline: as §1
# [9] = biological target: Gal(b1-4)GlcNAc(b1-3)Gal(b1-4)GlcNAc(b1-2)Man(a1-3)[Gal(b1-4)GlcNAc(b1-3)Gal(b1-4)GlcNAc(b1-2)Man(a1-6)]Man(b1-4)GlcNAc(b1-4)[Fuc(a1-6)]GlcNAc
# Outline: as §1
# [10] = biological target: Gal(b1-4)GlcNAc(b1-3)Gal(b1-4)GlcNAc(b1-2)[Gal(b1-4)GlcNAc(b1-3)Gal(b1-4)GlcNAc(b1-6)]Man(a1-6)[Gal(b1-4)GlcNAc(b1-3)Gal(b1-4)GlcNAc(b1-2)Man(a1-3)]Man(b1-4)GlcNAc(b1-4)[Fuc(a1-6)]GlcNAc
# Outline: as §1
# [11] = biological target: Gal(b1-4)GlcNAc(b1-3)Gal(b1-4)GlcNAc(b1-3)Gal(b1-4)GlcNAc(b1-2)Man(a1-3)[Gal(b1-4)GlcNAc(b1-3)Gal(b1-4)GlcNAc(b1-3)Gal(b1-4)GlcNAc(b1-2)Man(a1-6)]Man(b1-4)GlcNAc(b1-4)GlcNAc
# Outline: as §1
# [12] = biological target: Gal(b1-4)GlcNAc(b1-3)[Gal(b1-4)GlcNAc(b1-6)]Gal(b1-4)GlcNAc
# Outline: as §1
# [13] = biological target: Gal(b1-4)GlcNAc(b1-3)[GlcNAc(b1-6)]Gal(b1-4)GlcNAc
# Outline: as §1
# Gal(b1-4)GlcNAc6P = biological target: Gal(b1-4)GlcNAc6P
# Outline: as §1
# Gal(b1-6)Gal = biological target: Gal(b1-6)Gal
# Outline: as §1
# Gal3S(b1-3)GlcNAc = biological target: Gal3S(b1-3)GlcNAc
# Outline: as §1
# Gal3S(b1-4)Glc = biological target: Gal3S(b1-4)Glc
# Outline: as §1
# Gal3S6S(b1-4)GlcNAc6S = biological target: Gal3S6S(b1-4)GlcNAc6S
# Outline: as §1
# GalNAc(b1-3)Gal = biological target: GalNAc(b1-3)Gal
# Outline: as §1
# [14] = biological target: GalNAc(b1-4)GlcNAc(b1-2)Man(a1-3)[GalNAc(b1-4)GlcNAc(b1-2)Man(a1-6)]Man(b1-4)GlcNAc(b1-4)GlcNAc
# Outline: as §1
# GalNAc(b1-4)GlcNAc6S = biological target: GalNAc(b1-4)GlcNAc6S
# Outline: as §1
# Glc(a1-6)Glc(a1-6)Glc = biological target: Glc(a1-6)Glc(a1-6)Glc
# Outline: as §1
# GlcA(b1-6)Gal = biological target: GlcA(b1-6)Gal
# Outline: as §1
binder,measurement,setting,value
LngA (Escherichia coli) (protein) MLSVYNRTQKFKAEARKKIAKYHELRKQRGMSLLEVIIVLGIIGTIAAGVVILAQRAFDSRAVTDLVTNTNTVRVRMKDAYQRDGKYPDFVDPLSLTANTIKTDTSGIPAAQLVQLGKITPDEVRNNISGDFIAIGGALTSNGAQVKKGFAIELNGLSQEQCRSILGQVGNNWEYVAIGTSASGSYAMTATGVDMSVAASTTVLRSLGNNGQTTLTADKILSTCTAQVNSITLGSR,glycan array binding signal (z-score),[1],-0.248
same,glycan array binding signal (z-score),[2],-0.414
same,glycan array binding signal (z-score),[3],0.215
same,glycan array binding signal (z-score),[4],0.398
same,glycan array binding signal (z-score),[5],-0.182
same,glycan array binding signal (z-score),Gal(a1-2)Gal,0.247
same,glycan array binding signal (z-score),Gal(a1-3)Gal(b1-3)GlcNAc,2.92
same,glycan array binding signal (z-score),Gal(a1-3)Gal(b1-4)Glc,-0.144
same,glycan array binding signal (z-score),Gal(a1-4)GlcNAc,-0.206
same,glycan array binding signal (z-score),Gal(b1-2)Gal,2.94
same,glycan array binding signal (z-score),Gal(b1-3)Gal,-0.316
same,glycan array binding signal (z-score),Gal(b1-3)GalNAc,-0.143
same,glycan array binding signal (z-score),[6],-0.438
same,glycan array binding signal (z-score),[7],-0.632
same,glycan array binding signal (z-score),[8],3.2
same,glycan array binding signal (z-score),[9],-0.289
same,glycan array binding signal (z-score),[10],4.27
same,glycan array binding signal (z-score),[11],3.43
same,glycan array binding signal (z-score),[12],-0.205
same,glycan array binding signal (z-score),[13],-0.507
same,glycan array binding signal (z-score),Gal(b1-4)GlcNAc6P,4.74
same,glycan array binding signal (z-score),Gal(b1-6)Gal,0.393
same,glycan array binding signal (z-score),Gal3S(b1-3)GlcNAc,-0.1
same,glycan array binding signal (z-score),Gal3S(b1-4)Glc,4.16
same,glycan array binding signal (z-score),Gal3S6S(b1-4)GlcNAc6S,2.24
same,glycan array binding signal (z-score),GalNAc(b1-3)Gal,0.532
same,glycan array binding signal (z-score),[14],-0.153
same,glycan array binding signal (z-score),GalNAc(b1-4)GlcNAc6S,-0.467
same,glycan array binding signal (z-score),Glc(a1-6)Glc(a1-6)Glc,0.075
same,glycan array binding signal (z-score),GlcA(b1-6)Gal,0.408
